Test [1] can be described thus: Quantitative High-Throughput drug screen in 47 multiple myeloma cell lines against the NCATS MIPE library collection: KMS12PE_JCRB cell viability assay (AID 1918972). Further: nearly all actives have a fitted effect of over 30% in size. On viability: series mostly up to about 46 µM. A digest of the protocol: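 Steps: seed 500 cells per well; pin-transfer MIPE 4.0 library; incubate 48 h at 37C, 5% CO2, humidified; add CellTiter-Glo, 5 min room temperature; read luminescence.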
Test [2] is described as follows: Quantitative High-Throughput drug screen in 47 multiple myeloma cell lines against the NCATS MIPE library collection: KMS26_JCRB cell viability assay (AID 1918975). Further: nearly all actives have a fitted effect of over 45% in size. A digest of the protocol:
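Myeloma cell lines, 500 cells per well, exposed to MIPE 4.0 library compounds for 48 h at 37C, 5% CO2. Viability from ATP by CellTiter-Glo luminescence; normalised to DMSO (100%) and media-only (0%) wells.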

Test [3] is described as follows: Quantitative High-Throughput drug screen in 47 multiple myeloma cell lines against the NCATS MIPE library collection: MMM1_PLB cell viability assay (AID 1918976). Further: nearly all actives have a fitted effect of over 35% in size. A digest of the protocol:
(§1)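 Inhibition of viability over 48 h was scored by ATP content (CellTiter-Glo) in 500-cell wells. Zero and full viability were defined by media-only and DMSO-only wells.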

Test [4] in a line: Quantitative High-Throughput drug screen in 47 multiple myeloma cell lines against the NCATS MIPE library collection: NCIH929_DSMZ cell viability assay (AID 1918978). Further: nearly all actives have a fitted effect of over 35% in size. A digest of the protocol:
as §1

Test [5] in a line: Quantitative High-Throughput drug screen in 47 multiple myeloma cell lines against the NCATS MIPE library collection: OCIMY1_PLB cell viability assay (AID 1918979). Further: nearly all actives have a fitted effect of over 35% in size. On viability: series mostly up to about 46 µM. Summed up: as §1
The nature of test [6]: Quantitative High-Throughput drug screen in 47 multiple myeloma cell lines against the NCATS MIPE library collection: MM1S_ATCC cell viability assay (AID 1918980). Further: nearly all actives have a fitted effect of over 45% in size. Summed up:
as §1

Test [7] can be described thus: Quantitative High-Throughput drug screen in 47 multiple myeloma cell lines against the NCATS MIPE library collection: MM1R_ATCC cell viability assay (AID 1918981). Further: nearly all actives have a fitted effect of over 35% in size. Summed up:
as §1

The nature of test [8]: Quantitative High-Throughput drug screen in 47 multiple myeloma cell lines against the NCATS MIPE library collection: LP1_DSMZ cell viability assay (AID 1918982). Further: nearly all actives have a fitted effect of over 35% in size. A digest of the protocol: as §1
Test [9] is described as follows: Quantitative High-Throughput drug screen in 47 multiple myeloma cell lines against the NCATS MIPE library collection: L363_DSMZ cell viability assay (AID 1918984). Further: nearly all actives have a fitted effect of over 40% in size. Summed up: as §1
Test [10] is described as follows: Quantitative High-Throughput drug screen in 47 multiple myeloma cell lines against the NCATS MIPE library collection: KMS34_JCRB cell viability assay (AID 1918985). Further: nearly all actives have a fitted effect of over 40% in size. A digest of the protocol:
as §1

Test [11] is described as follows: Quantitative High-Throughput drug screen in 47 multiple myeloma cell lines against the NCATS MIPE library collection: OCIMY7_PLB cell viability assay (AID 1918987). Further: nearly all actives have a fitted effect of over 65% in size. Summed up:
as §1

The nature of test [12]: Quantitative High-Throughput drug screen in 47 multiple myeloma cell lines against the NCATS MIPE library collection: OCIMY5_PLB cell viability assay (AID 1918988). Further: nearly all actives have a fitted effect of over 65% in size. A digest of the protocol:
as §1

The nature of test [13]: Quantitative High-Throughput drug screen in 47 multiple myeloma cell lines against the NCATS MIPE library collection: OPM1_PLB cell viability assay (AID 1918989). Further: nearly all actives have a fitted effect of over 40% in size. Summed up:
as §1

The nature of test [14]: Quantitative High-Throughput drug screen in 47 multiple myeloma cell lines against the NCATS MIPE library collection: SKMM1_PLB cell viability assay (AID 1919863). Further: nearly all actives have a fitted effect of over 35% in size. On viability: series mostly up to about 46 µM. The following applies: SKMM1 myeloma viability, CellTiter-Glo ATP, 48 h; viability: active compounds read low. Summed up:
as §1

Test [15] is described as follows: Quantitative High-Throughput drug screen in 47 multiple myeloma cell lines against the NCATS MIPE library collection: U266_ATCC cell viability assay (AID 1919864). Further: nearly all actives have a fitted effect of over 35% in size. Summed up:
as §1

The nature of test [16]: Quantitative High-Throughput drug screen in 47 multiple myeloma cell lines against the NCATS MIPE library collection: XG6_PLB cell viability assay (AID 1919865). Further: nearly all actives have a fitted effect of over 40% in size. Summed up:
as §1

Test [17] is described as follows: Quantitative High-Throughput drug screen in 47 multiple myeloma cell lines against the NCATS MIPE library collection: KMS28PE_JCRB cell viability assay (AID 1918983). Further: nearly all actives have a fitted effect of over 35% in size. Summed up:
as §1

A short description of test [18]: Quantitative High-Throughput drug screen in 47 multiple myeloma cell lines against the NCATS MIPE library collection: MOLP8_DSMZ cell viability assay (AID 1918977). Further: nearly all actives have a fitted effect of over 45% in size. Summed up:
as §1

Records with an inconclusive call do not appear. Unmarked numbers belong to inactive results. The source made the active and inactive calls. The call rests on the fitted dose curve; in most records, active means well fitted curve in the direction sought with a large enough effect; inconclusive means small, poorly fitted or top-dose-only effect, or another doubt; inactive means no such curve, though single readings can be large; an effect the other way counts as inactive or inconclusive. Non-standard residues stand in square brackets, D forms with d. Residues, ends and D or L forms follow the SMILES beside them. *: point of attachment. Sta = CC(C)C[C@H](N)[C@@H](O)CC(=O)O; Isovaleryl = CC(C)CC(=O)*
Potency means the concentration at half of the fitted maximal effect.

Turning to `Oc1ccc2ccccc2c1SSc1c(O)ccc2ccccc12`, the Potency is 20.9 µM (active) in test [1]; 9.35 µM (active) in test [2]; 20.9 µM (active) in test [3]; 8.33 µM (active) in test [4]; 20.9 µM (active) in [5]; 14.8 µM (active) in test [6]. Besides, the Potency was 14.8 µM (active) in test [7]; 23.5 µM (active) in test [8]; 13.2 µM (active) in test [9]; 5.9 µM (active) in test [10]; 4.69 µM (active) in test [11]; 14.8 µM (active) in test [12]. For the same compound, the Potency in [13] was 8.33 µM (active); in test [14] it was 18.7 µM (active); in [15], 20.9 µM (active); in [16] it was 10.5 µM (active).

For the compound `COCCCOc1ccnc(CS(=O)c2nc3ccccc3[nH]2)c1C` (stereo not drawn), the Potency result in [1], in test [2], in test [4], in test [7], in test [17] and in test [9] was “inactive” in each case. Moreover, the Potency result in test [10], in [13] and in test [15] was “inactive” each time. Besides, the Potency in test [16] was 10.5 µM (active).

`CCC[C@@H]1C[C@@H](C(=O)N[C@@H]([C@H]2O[C@H](SC)[C@H](O)[C@@H](O)[C@H]2O)[C@@H](C)O)N(C)C1`: the Potency entry in test [1], in test [2], in [18], in test [4], in test [6] and in [7] was “inactive” in each case. In addition, the Potency entry in test [8], in test [17], in test [13], in [15] and in test [16] was “inactive” in each case.

As usually defined, the viability is a read-out of living cells in per cent, often relative to untreated cells. As to `NC(=O)Cc1cccc(C(=O)c2ccccc2)c1N`, the Potency result in [1], in test [2], in test [18], in [4], in [7] and in test [8] was “inactive” in each case. The Potency entry in [17], in test [9] and in test [16] was “inactive” in each case. Besides, in test [12], the Potency is 4.69 µM (active). In addition, in [14], the viability was 121%.

Take `Nc1cccc2c1CN(C1CCC(=O)NC1=O)C2=O` (stereo not drawn): the Potency entry in test [1], in test [18], in test [10], in test [13], in test [15] and in [16] was “inactive” each time. Further, the Potency in test [2] is 0.605 µM (active); in [3], 0.429 µM (active); in test [17], 0.171 µM (active); in test [11] it was 0.0382 µM (active). Also, the viability in [14] is 122%.

`CCCc1cc(=O)[nH]c(=S)[nH]1`: the Potency result in test [1], in [2], in [18], in test [8], in [17] and in [10] was “inactive” throughout. Besides, the Potency result in [11] and in test [13] was “inactive” each time. Also, in test [6], the Potency is 2.64 µM (active). Besides, the viability in [14] was 115%.

Take `CN(C)CCCC1(c2ccc(F)cc2)OCc2cc(C#N)ccc21` (stereo not drawn): the Potency entry in test [1], in [2], in [5], in [8], in [9] and in test [10] was “inactive” each time. Moreover, in test [13], the Potency entry is “inactive”. Also, the Potency in [6] was 18.7 µM (active); in [11], 11.8 µM (active); in test [12], 18.7 µM (active); in test [15], 23.5 µM (active). Also, in test [14], the viability is 106%.

With `CCCCC(CC)COC(=O)C(C#N)=C(c1ccccc1)c1ccccc1` (stereo not drawn), the Potency result in [1], in test [2], in [18], in test [4], in test [5] and in test [7] was “inactive” throughout. The Potency result in [17], in test [10], in test [11] and in test [13] was “inactive” each time. The viability in test [14] is 130%.

For the compound `C=CCc1cc(OC)c(O)c(C(=O)NCCO)c1`, the Potency entry in test [1], in [2], in test [4], in test [5], in [6] and in [7] was “inactive” each time. Further, the Potency result in test [8], in [17], in [10], in test [12], in test [15] and in test [16] was “inactive” in each case.

With `CN(C)c1ccc(O)c2c1C[C@H]1C[C@H]3[C@H](N(C)C)C(=O)C(C(N)=O)=C(O)[C@@]3(O)C(=O)C1=C2O`, the Potency result in test [1] is “inactive”. Also, the Potency is 13.2 µM (active) in test [2]; 18.7 µM (active) in [3]; 20.9 µM (active) in [18]; 3.72 µM (active) in test [6]; 16.6 µM (active) in test [7]; 20.9 µM (active) in [17]. Further, the Potency in test [10] is 16.6 µM (active); in test [11] it was 10.5 µM (active); in test [15], 5.9 µM (active).

On to `CC(C)CC(=O)N[C@H](C(=O)N[C@H](C(=O)N[C@@H](CC(C)C)[C@@H](O)CC(=O)N[C@@H](C)C(=O)N[C@@H](CC(C)C)[C@@H](O)CC(=O)O)C(C)C)C(C)C` (Isovaleryl-VV[Sta]A[Sta]-OH), for which the Potency entry in test [1], in test [2], in [18], in [7], in [8] and in test [17] was “inactive” throughout. For the same compound, the Potency entry in test [9], in [11], in test [13] and in test [16] was “inactive” each time.

As for `S=c1nc[nH]c2nc[nH]c12`, the Potency in test [1] was 2.35 µM (active); in [2], 5.9 µM (active); in [4] it was 2.96 µM (active); in test [7] it was 7.43 µM (active); in [8], 10.5 µM (active); in [13], 1.66 µM (active). In test [16], the Potency was 2.35 µM (active). Also, in test [18], the Potency result was “inactive”. Besides, in test [14], the viability was 104%.

For the compound `COc1ccc(C2(C#N)CCC(C(=O)O)CC2)cc1OC1CCCC1` (stereo not drawn), the Potency entry in test [1], in test [2], in test [5], in test [7], in test [8] and in test [17] was “inactive” each time. Also, the Potency entry in test [10] and in test [15] was “inactive” in each case. Also, the Potency was 26.4 µM (active) in test [6] and 7.43 µM (active) in [13]. Besides, the viability in test [14] is 137%.

Take `C[C@@H](c1ncncc1F)[C@](O)(Cn1cncn1)c1ccc(F)cc1F`: the Potency result in test [1], in test [2], in test [18], in [5], in test [6] and in test [7] was “inactive” throughout. Moreover, the Potency entry in test [8], in [17], in test [10] and in [12] was “inactive” in each case. The Potency in test [16] was 5.26 µM (active).

Regarding `CC(C)[C@H](N)C(=O)OCCOCn1cnc2c(=O)[nH]c(N)nc21`, the Potency in test [1] was 23.5 µM (active); in [17], 14.8 µM (active). Also, the Potency result in [2], in test [3], in test [4], in test [7], in test [8] and in test [13] was “inactive” throughout. Besides, in test [15], the Potency result was “inactive”.

For `COC(=O)C1=C(C)NC(C)=C(C(=O)OC(C)C)C1c1cccc2nonc12` (stereo not drawn), the Potency result in [1], in test [2], in [5], in test [7], in test [8] and in [12] was “inactive” each time. The Potency in [3] is 5.9 µM (active); in test [4] it was 2.64 µM (active); in [6] it was 2.35 µM (active); in [17], 18.7 µM (active); in test [11], 6.62 µM (active); in test [13], 26.4 µM (active). The Potency is 3.72 µM (active) in test [15] and 5.9 µM (active) in test [16].

The values are drawn from PubChem BioAssay (NCATS).
